The list is not random: actives were taken first. Their share in the collection is about 11%.
BAZ2B block – BAZ2B (human) inhibition. Q9UIF8. AlphaScreen BAZ2B-H3K14Ac peptide displacement. Potency, µM (highest dose often 114 µM), for the others: top-dose activity change, negative = inhibition, usual class: inhibitors. 360,000 tested, 4.4% active. AID 504333; further: potency means the concentration at half of the fitted maximal effect; on the % scale 0 is the no-effect control and ±100 the full control effect; nearly all actives have a fitted effect of over 60% in size
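BAZ2B 50 nM plus b-H3(5-23)K14Ac 50 nM, PBS pH 7.4/0.01% Tween-20, 30 min RT; compound added (max 110 uM), 30 min RT; streptavidin donor/Ni-chelate acceptor beads 10 ug/mL final, 20 min dark; AlphaScreen read.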
PI5P4Ka inh – PI5P4K alpha (human) kinase inhibition; PI5P4Kalpha enzyme, ADP-Glo luminescence, 60 min; active compounds read low; max response, %; 330,000 tested, 1.2% active; AID 652105; active means max response of -50% or lower; inconclusive means between -30% and -50%; inactive means -30% or higher; further: value at the top dose of about 77 µM; on the % scale 0 is the no-effect control and ±100 the full control effect
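PI5P4Kalpha ADP-Glo assay; 5 microM ATP final; 60 min RT reaction; HEPES pH 7.4/EGTA/CHAPS, 5% DMSO; controls lacking substrate or enzyme; luminescent end-point.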
HP1b chromo inh – HP1-beta chromodomain-methylated histone interaction inhibition | P83916 | 390,000 tested, 0.56% active | AID 540317 | Potency, µM (top dose mostly 114 µM), without a hit: at the top dose activity change, negative = inhibition, actives largely listed as inhibitors | AlphaScreen HP1-beta / biotin-H3K9me3 peptide binding; further: potency means the concentration at half of the fitted maximal effect; nearly all actives have a fitted effect of over 70% in size
Target sequence (P83916 whole entry, looked up): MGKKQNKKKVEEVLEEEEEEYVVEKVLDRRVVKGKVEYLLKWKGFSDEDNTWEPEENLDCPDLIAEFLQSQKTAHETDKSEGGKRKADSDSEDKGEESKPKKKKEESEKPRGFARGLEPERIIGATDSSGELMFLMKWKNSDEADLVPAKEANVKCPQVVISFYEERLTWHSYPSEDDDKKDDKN
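Compound inhibition of the preformed complex between 50 nM HP1-beta and 50 nM biotinylated H3K9me3 peptide was read by AlphaScreen. Buffer was PBS pH 7.4 with 0.01% Tween-20. Incubations ran 30 min at room temperature, with 10 ug/mL donor/acceptor beads.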
G9a inh – G9a (human) methyltransferase inhibition; G9a H3K9 monomethylation, AlphaScreen, 2 h; Q96KQ7; Potency, µM (highest dose often 102 µM), without a hit: at the highest dose activity, negative = inhibition, hits mostly inhibitors; 350,000 tested, 8.8% active; further: potency means the concentration at half of the fitted maximal effect; on the % scale 0 is the no-effect control and ±100 the full control effect; nearly all actives have a fitted effect of over 75% in size
Target sequence (Q96KQ7 913-1193 limits assumed): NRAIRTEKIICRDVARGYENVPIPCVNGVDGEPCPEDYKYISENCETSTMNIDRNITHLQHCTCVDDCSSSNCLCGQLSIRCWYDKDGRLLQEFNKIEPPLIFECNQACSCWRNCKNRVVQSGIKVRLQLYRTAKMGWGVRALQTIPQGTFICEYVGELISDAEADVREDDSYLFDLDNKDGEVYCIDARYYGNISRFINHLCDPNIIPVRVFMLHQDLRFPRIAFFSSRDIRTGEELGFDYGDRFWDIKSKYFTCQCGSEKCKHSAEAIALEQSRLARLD
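AlphaScreen read-out: biotin-H3K9 peptide (500 nM) methylation by 20 nM enzyme with 20 uM SAM, 2 h at room temperature after 15 min compound preincubation; anti-monomethyl H3K9 antibody plus donor/acceptor beads, 10 min dark.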
L3MBTL1 inh – blocks human L3MBTL1 | 230,000 tested, 0.66% active | Q9Y468 | AlphaScreen L3MBTL1–H3K9me1 peptide binding | Potency, µM (titrated, usually from 57.1 µM), inactives show at the highest dose activity, negative = inhibition, usual class: inhibitors; further: potency means the concentration at half of the fitted maximal effect; on the % scale 0 is the no-effect control and ±100 the full control effect; nearly all actives have a fitted effect of over 60% in size
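First, the protein-peptide complex forms for 30 min at room temperature (L3MBTL1 50 nM, biotinylated H3K9me1 peptide 75 nM). Next, compounds are pin-transferred and incubated 30 min. Finally, AlphaScreen beads are added and read after 30 min.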
JMJD2A Tudor – JMJD2A Tudor domain (human) inhibition | O75164 | AlphaScreen JMJD2A-Tudor / H3K4me3 peptide binding | Potency, µM (highest dose often 114 µM), for the others: at the highest dose activity change, negative = inhibition, most hits filed as inhibitors | 390,000 tested, 4.4% active | AID 504339; further: potency means the concentration at half of the fitted maximal effect; on the % scale 0 is the no-effect control and ±100 the full control effect; nearly all actives have a fitted effect of over 50% in size
* = called active by the depositor; ? = inconclusive; . = not tested or not shown; [ ] = another dose, or the depositor's remark. Unless noted, the call rests on the fitted dose curve; in most records, active means well fitted inhibition curve with a large enough effect; inconclusive means small, poorly fitted or top-dose-only effect; inactive means no such curve, though single readings can be large or run the other way.

SMILES	BAZ2B block	PI5P4Ka inh	HP1b chromo inh	G9a inh	L3MBTL1 inh	JMJD2A Tudor
CCOC(=O)c1c(NC(=O)c2ccc(OCC)c(Br)c2)sc2c1CCCC2	1%	.	35%	6%[59 µM]	.	2%
Cc1ccc(S(=O)(=O)N2CCN(Cc3ccccc3C(F)(F)F)CC2)cc1	56µM*	1	?	32µM*	0%	?
COC(=O)c1ccc(C2N=C(c3cccs3)CC(c3ccccc3O)N2)cc1 (stereo not given)	-6%	3	15%	45µM*	.	-27%
COc1ccc(C(=O)NCCn2cc(SCC(=O)NCCc3ccc(OC)c(OC)c3)c3ccccc32)cc1	?	.	17%	-44%[59 µM]	.	-21%
CN(C)C(=O)CSc1nc(-c2ccccc2)c(-c2ccccc2)o1	?	1	?	13µM*	?	-19%[11.4 µM]
COc1ccc(-c2nnc(SCC(=O)NC(=O)NCc3ccccc3)o2)cc1	-22%	2	20%	45µM*	.	-23%
COc1cc(OC)cc(C(=O)NCCSc2c[nH]c3ccccc23)c1	-28%	-5	3%	45µM*	.	-31%
CC(C)Cn1c(/C=C/c2ccco2)nc2ccccc21	-35%	?	8%	7.9µM*	-3%	-16%
COc1ccccc1Cn1ccn(Cc2c(F)cccc2Cl)c(=O)c1=O	-17%	.	-4%	10%[59 µM]	.	-34%
Cc1nn(-c2ccccc2)c(N2CCCCC2)c1/C=N/NC(=O)c1ccncc1	?	-15	20%	-7%[59 µM]	-13%	-18%
CC1CCN(c2c([N+](=O)[O-])nn(-c3ccc4c(c3)OCCO4)[n+]2[O-])CC1	22µM*	2	?	35µM*	.	?
COc1ccc(CC(=O)N2CCc3cc(OC)c(OC)cc3C2COc2ccc3c(C)cc(=O)oc3c2)cc1OC (stereo not given)	4%	.	3%	10%[59 µM]	.	-22%
COc1ccccc1CNCc1cc(=O)oc2c(C)c(C)ccc12	8%	11	2%	-10%	.	-10%
Cc1cc(Cl)ccc1NC(=O)COC(=O)c1cc([N+](=O)[O-])ccc1N1CCOCC1	-28%	9	-23%	56µM*	-7%	?
Nc1ccc(Nc2ccccc2N)cc1	35µM*	.	?	?	-2%	50µM*
Cc1ccc(-c2nc3ccc(Cl)cn3c2Nc2ccccc2)o1	.	.	43%	.	.	-13%
Cn1nnc2c(NCc3ccccc3)ncnc21	3%	.	16%	-8%[59 µM]	.	9%
C/C(=N\NC(=O)CCCNc1ccccc1)c1ccncc1	-19%	10	4%	?	3%	-17%
COc1ccc2c(c1)sc1ncc(C(=O)NCc3ccc(Cl)cc3)c(=O)n12	2%	.	54%	-2%[59 µM]	.	16%
Cc1cccc([C@@H]2C[C@H]3CN(Cc4cccc(Cl)c4)C(=O)[C@]34CCCN24)n1	-21%	-4	18%	40µM*	-1%	-2%
Cc1ccc(/C=N/N2CCN(Cc3ccccc3)CC2)o1	?	.	-2%	20µM*	.	-33%
CCCCCNC(=O)C(C#N)c1nc2ccccc2nc1N1CCCC1 (stereo not given)	-11%	4	64%	?	.	-13%
O=C(CCCN1C(=O)/C(=C/c2cccc(Br)c2)SC1=S)NCCCN1CCOCC1	10µM*	-5	-19%	45µM*	.	45µM*
NC(=O)C1CCN(C2=C(NS(=O)(=O)c3ccccc3)C(=O)c3ccccc3C2=O)CC1	40µM*	0	?	.	?	?

Bioassay records as filed in PubChem.
